This is an account of results in PubChem BioAssay AID1508600 (Functional Genomics Laboratory (NCATS/FGL), 2020).

Hit rate of the full screen: of about 53,000 sequences, about 3,700 (7%) were called active. The sample as a whole holds a higher share of actives than the screen did. Values without a mark were called inactive.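 The calls were made as follows: active = gene knockdowns whose robust z-score for IL-1 alpha signal is at least 2 or at most -2, so actives lie on both sides; inactive = the rest.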

This assay is described as follows: Components of the Cytosolic LPS Sensing Pathway: Gene Identification via Genome-wide siRNA Screen.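 Also: robust z of the log signal after scaling to non-targeting control siRNA wells of the plate.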 As to conditions: RAW264.7 macrophages, IL-1a HTRF, actives lie on both sides, screened at 100 nM (by protocol), cells primed 5 h with Pam3CSK4 first. An outline of the steps: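 Using IL-1a HTRF as read-out, the screen measured release from RAW264.7 cells after 48h siRNA knockdown (100 nM), 5 h Pam3CSK4 priming and 24 h cytosolic LipidA. Values were expressed relative to negative-control wells as robust z-scores.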
With GGUGCCAAUCAUUGUUAUGTT against Kcnv1, the z-score is 1.73.

Consider GCUUACAAGGCAUGUAUGATT against Rccd1, for which the z-score is 3.46 (active).

Regarding GGAGUCUUGUAAUGAGCUUTT against Zfp54, the z-score is 0.898.

Turning to GGGACUGUACUCAUUUCUATT against Rnf138rt1, the z-score was -0.67.

On to CCACCCAAAAGUAAAAAGUTT against Rpp38, for which the z-score is -1.29.

On to GGGAGAAGUAAGUGUUAUCTT against Npy2r, for which the z-score is 3.86 (active).

In the case of GGGUUAAUCCCUAUCUCUUTT against Tfe3, the z-score was 0.419.

Turning to UUUGCUGUCCUUUCUUUCATT against Olfr122, the z-score was -1.84.

In the case of CCUUCUACUAAUCAAGAGATT against Sparc, the z-score was -0.578.

As for “GGCAUGGAAUGAGCUUUUCTT against Nr2e3”, the z-score is 3.83 (active).

Regarding GGAUAACUCCUUAUUUAACTT against Teddm3, the z-score was 1.25.

As to GGUUCUAUGUUGACAAUCATT against Osgin2, the z-score is 0.621.

Regarding UGAUGCUAAGACUGAACCATT against Olfr541, the z-score was -1.14.

Take GGAAGGAUUGCCUUUAGGATT against Rbm12b2: the z-score is 0.29.

Turning to GCAGAGAGUUUUUAUCUGCTT against Vmp1, the z-score was 0.0579.

With CCUGUGGAUCCAUUUGUUCTT against Tex15, the z-score was -2.25 (active).

Take CGAGCCAUACCUUCAACUGTT against Ncoa2: the z-score was -0.815.

On to GGGUUGAUAGAAGUUUUUATT against Cpeb1, for which the z-score was 0.612.

CCAUUUGAUCAAGCUUUAGTT against Spock3: the z-score is 0.0957.

In the case of GGCAUGUAGGGUUUUGUUUTT against 9830163H01Rik, the z-score was -0.605.

For GCAUCACUGGAUUGUGGAUTT against Tm9sf2, the z-score is 0.188.

Take GCUACAUAAUUCCGAAGUUTT against Fmr1: the z-score was 2.23 (active).

With GCCUCAGCAUUACCACUAUTT against Pof1b, the z-score was -1.86.

Consider GGCCUGGGAAGUGAACAAATT against Faah, for which the z-score is -0.721.

CCAGUCAACAAGAAUCAGATT against Rptn: the z-score was -0.105.

As for CGACGAACCUGAGUAUAUUTT against Canx, the z-score is -0.0578.

On to CCCAUCGAUCCAUCACAUUTT against Olfr63, for which the z-score was -1.47.

As for GGACCUUUUGUGAACUUACTT against E2f3, the z-score is 4.53 (active).

Consider GCCUAUCGAAAAGUCUUGGTT against Adcyap1, for which the z-score was 0.875.

For the sequence “GGAGAAAGUUGAACGUAUUTT against Cct2”, the z-score was -2.58 (active).

With GGAUGCCUUGAAGAAAUUATT against Olfr1044, the z-score is 1.34.

For the sequence GCGACAAAUCAAAAAGGCCTT against Dnajb9, the z-score was -0.0942.

GGACUAUGUCUUUGACAAATT against Cdyl2: the z-score is -0.133.

GGGUAAUGGGCCAGUAUCATT against Fam229b: the z-score was -2.92 (active).

GGCGACAAAAAGGCUAAGCTT against Khnyn: the z-score is 0.437.

As for GGUGGAUUCUAUUAAAUGCTT against Gm14461, the z-score is 0.462.

GGUGCUGUUGAAUUGUGGGTT against Wdr77: the z-score was -0.366.

In the case of CCUACUUGGGAAAGUUCGCTT against Egr3, the z-score is 1.5.

Consider GCAUGUCGCCUUGAAAUUATT against Cpne4, for which the z-score is 0.202.

As to GGACACCAACAUAUUGUUCTT against Slc13a2, the z-score is -0.128.

With GGCCCAAGAGCAUUCUGGATT against Slc25a19, the z-score is 0.552.

As for GAAUCAGCUGUUCUCUCACTT against Tm2d3, the z-score was 2.25 (active).

As for GGAGCAGAUACAGAAGAUCTT against Pfdn2, the z-score was -1.21.

For CGAAAAGGUGUGGCCAUCATT against Eif4a3, the z-score is -0.664.

Consider CCCGUGGUCCUACAUUGUUTT against Cdon, for which the z-score was 2.39 (active).

In the case of GGCCAUGAAUAUGGAGUCCTT against Cptp, the z-score is 0.623.

On to CCAGACCAUUAACUUGAUUTT against Lsm8, for which the z-score was -0.739.

Consider GCUAAGACUCUUGAAUCAGTT against Zfp280d, for which the z-score was 3.72 (active).

As to GGCAUCUGUUACCCAGAAUTT against Zfp384, the z-score is -1.92.

GGUAGCUUAGAGGACUAACTT against Cidec: the z-score was -1.78.

For GGAUUUGGGUUUUCUAUAATT against Cfb, the z-score was -0.0373.

Take GCCCGGAAUAUAUAGCCCUTT against Hdac10: the z-score was -0.706.

As to CCCUCACAACUUGAAGGACTT against Ccnk, the z-score was -0.882.

Consider GCAUGAAGAGGCAAAGGCUTT against Igfbp1, for which the z-score is -0.555.

Take GCACUGGAAUGUCAUCUCGTT against Casp3: the z-score was 2.9 (active).

For the sequence GGGCUUGAAAUUGAAAUGUTT against Ccl9, the z-score was -1.09.

Regarding GGAAGAAGACUCAGAAAGUTT against Prkag2, the z-score is 1.43.

Take GCUCCUAUUACUGAAUUUATT against Olfr749: the z-score was -0.445.

Turning to CCAUUGCAUAUUUAGUAGCTT against Sox11, the z-score was -0.765.

Turning to CCGUGGGAUUUAAGAUAUCTT against Rab34, the z-score was -0.931.

Regarding GGAUAAUGUGAAGUUCAAGTT against Rpl38, the z-score was 0.493.

For the sequence “GCUCUCUAUAGGAUAAUGGTT against Vwa5b2”, the z-score is -1.86.

With GGAUCCCAAGUUCAAAGCCTT against Rfxap, the z-score was 2.07 (active).

Turning to GGACGAUUCCCAGUUUCUGTT against Phf1, the z-score is 1.25.

On to GCAUACCUAGACUGAAAACTT against Rilpl2, for which the z-score is -0.477.

In the case of CGUAUUAUCUGAGUGAACATT against Fth1, the z-score is -0.974.

For the sequence GGAAGUCUGCCUGUUCUUGTT against Galnt10, the z-score was 0.744.

For the sequence GGUUCCUUCGUGAAUGUCATT against Glp1r, the z-score was 0.0826.

With GGUAAUGGCUCACUUAAUATT against Malt1, the z-score is -0.427.

Regarding CGAAGGAGUCAAAACUGGGTT against Klk1b8, the z-score is -1.79.

Regarding GGGCUUGUAGAUGUGCGUATT against Hic2, the z-score is 3.32 (active).

As to GCAGUUGAUGAUAAUGUGATT against Pot1b, the z-score is -0.0269.

For GCAGGUUGCUAUGCAUAUGTT against 9930038B18Rik, the z-score was 0.722.

GCUCUGUUCACCUACCCGATT against Anapc16: the z-score is 0.264.

Take GGACCUUUCUGAAGUCCAATT against Ahsp: the z-score is -0.0978.

GGGAAUUCACACUGUCUGGTT against Tmem176a: the z-score is -1.73.

With GCACGGAGCCAAAUAAUCUTT against Rpl28, the z-score is 2.07 (active).

As for GGAAGAAGCCUUUUGAGUGTT against Peg3, the z-score is 1.39.

For GGUUCAAAACUACACACACTT against Sp9, the z-score is 0.512.

Take GCGAAUGUGUGUAUUCUGGTT against BC055324: the z-score is -0.791.

On to CCCAUAUCCUAGCUCUCUUTT against Olfr1230, for which the z-score is -1.49.

As to GGAGAUAAAGAGGAACAUUTT against AI504432, the z-score was 1.01.

Take CCAUGUCAACGACCAUCAUTT against Glis2: the z-score is 0.189.

With GGCAUUCAUGACAAUGGCUTT against Rab1b, the z-score is -1.89.

GGAGAACUUCAGUGAGUCCTT against Ambp: the z-score was -2.43 (active).

As to UGAGGAGAGUUUCCGAGUGTT against H2-Q6, the z-score is -0.0985.

With GGCCAUCCAAGCAUGAGUUTT against Rbfa, the z-score was 1.37.

For the sequence GGCCUCUUACAAAGUGAGATT against Supt7l, the z-score was -0.265.

Turning to CCAUUCUUGCCUUUGUGCUTT against Cep55, the z-score is -1.63.

Regarding GGAUCUGAUCCAGACUUCUTT against Ndrg1, the z-score was 2.05 (active).

As to GGCCAUUGAGUGCUCCUACTT against Dhcr7, the z-score was -0.113.

GGCCUUGAAAGCCAUUGGUTT against Kmo: the z-score is -0.728.

Turning to GGAAAUGAGACGAAGGAGGTT against Kpna6, the z-score is -0.642.

With GCUUACAUCCAAGCCGUCUTT against Prss41, the z-score is 0.283.

For the sequence GGAAGUGGAACAGGACGUATT against Caps2, the z-score is -1.17.

GGAAAAUGGUUGGUACUUUTT against Vwc2: the z-score was 0.219.

As to GGAAACUCCGUCCCAAUUGTT against Trim68, the z-score was 1.39.

GCUACACCGUAACAUGCUATT against Zer1: the z-score was 2.19 (active).

GGUUGAGUUGGAUGACCUUTT against Lsm10: the z-score is -1.91.

With GGUUUUUCUAAGAGAACGGTT against Rnft1, the z-score is -0.558.

Regarding CCAUCACUACACGAAAUUGTT against Fgf12, the z-score is 0.176.

Regarding GGCCUACGAGAGGCAAAAATT against Hnf1a, the z-score is -2.05 (active).

In the case of CGGGUUCUACUAUCAUGCATT against Ltbp4, the z-score was 0.259.

GGAGAAGCUGUUUGUUCUGTT against Ftcd: the z-score was 0.507.

With GGUAGAGAUCAUCAAUGCATT against Ggt5, the z-score is 0.0858.

Turning to GGCCAUUCUUUGUCACCCATT against Os9, the z-score is -2.87 (active).

GCCUUAGGCAUUUAGAUUUTT against Zbed4: the z-score is 1.33.
